Assay results published in ChEMBL document CHEMBL4513216, “Probing the Open Global Health Chemical Diversity Library for Multistage-Active Starting Points for Next-Generation Antimalarials” (ACS Infect Dis, 2020).
Screen size: about 69,000 compounds; about 8,600 (12%) showed an effect of 50% or more. The full list was thinned out, with strong results kept by preference.

Each molecule was assayed on Plasmodium berghei (assay: Screen against P. berghei liver stage (PbLuc), transformed with Luciferase, at 10uM). Settings: tested at 10 uM.
Assay type: functional, HepG2

Compared with `CC[C@@H](c1ccccc1)n1c(C2CC2)n[nH]c1=O`, `CC[C@H](C)[C@H](N)C(=O)N1CC(=O)c2sc(NCc3ccccc3)nc2C1` is higher in INHIBITION: 37.3% for the first, 61.9% for the second.

First: CCc1noc(CNCCn2cc(C)cn2)n1
Second: CC(C)c1nc(CN2CCCN(Cc3nccn3C)CC2)no1
The INHIBITION of the first is higher: -9.37% for the first, -23.8% for the second.

Compared with `COCc1noc(CNc2nc(C3CCCC3)nc3c2CCNCC3)n1`, `COCCNc1nc(C2CCCC2)nc2c1CCNCC2` is higher in INHIBITION: -52.2% for the first, -39.9% for the second.

First: Cc1nc2c(c(NCC(O)c3ccccc3Cl)n1)CCNCC2 (centres undefined)
Second: Cc1nc2c(c(NCC(O)C(F)(F)F)n1)CCNCC2 (centres undefined)
The INHIBITION of the first is lower: -32.6% for the first, 93.2% for the second.

Compared with `Cc1nc2c(c(NCCc3nc4c(s3)CCCC4)n1)CCNCC2`, `C1Cc2nc(CCNc3nc(C4CC4)nc4c3CCNCC4)sc2C1` is higher in INHIBITION: 25.8% for the first, 64.8% for the second.

First: c1nc(CCNc2nc(C3CC3)nc3c2CCNCC3)c[nH]1
Second: OC(CNc1nc(C2CCCC2)nc2c1CCNCC2)C(F)(F)F (centres undefined)
The INHIBITION of the first is lower: -3.77% for the first, 52.1% for the second.

First: OC(CNc1ncnc2c1CCNCC2)C(F)(F)F (centres undefined)
Second: CCc1cc(N2CCC(NC(=O)CCC3CCCO3)CC2)ncn1 (centres undefined)
The INHIBITION of the first is lower: 13.6% for the first, 37.6% for the second.

Compared with `CC(C)c1nn2c(-c3cnn(C)c3)nnc2s1`, `CC(C)c1nc(-c2cc(C(=O)N3CCN(C)CC3)c3ccccn23)cs1` is higher in INHIBITION: -14.2% for the first, 10.5% for the second.

First: CCC(C)(CNC(=O)c1ccon1)NC(=O)c1ccon1 (centres undefined)
Second: O=C(NCCNC(=O)c1scnc1Cl)c1ccoc1
The INHIBITION of the first is higher: -13.7% for the first, -23.8% for the second.

Compared with `COCC(=O)NCC1Cn2nnc(-c3ccncc3)c2CO1` (centres undefined), `COCC(=O)N1CCC(Nc2ccnc3ccc(Cl)cc23)CC1` is lower in INHIBITION: -4.02% for the first, -56.3% for the second.

First: COCCN1CCC2(CC1)CN(C(C)=O)c1ccc(C)cc12
Second: CC(=O)N1CCC2(CC1)C(=O)N(CC1CC1)c1ccccc12
The INHIBITION of the first is lower: -33% for the first, 1.56% for the second.

Going from `CCc1ocnc1C(=O)N1CCCC1c1noc(C)n1` (centres undefined) to `Cc1noc(C)c1C(C)C(=O)N1CCCN(Cc2cscn2)CC1` (centres undefined), the INHIBITION rises from 5.07% to 21.08%.

Going from `C=C(C)COc1cccc(CNCCc2nc(N)cc(O)n2)c1` to `C=C(C)COc1cccc(CNCCc2c[nH]cn2)c1`, the INHIBITION falls from 52.6% to 29.1%.

First: C=C(C)COc1cccc(CNCc2nc3ccccc3c(=O)[nH]2)c1
Second: COCCN1CC(=O)c2sc(NCc3ccccc3)nc2C1
The INHIBITION of the first is higher: 28.5% for the first, -0.371% for the second.

Going from `COCC1CC2(CCN(CC3CC3)CC2)CN1Cc1csc(C)n1` (centres undefined) to `Cc1noc(-c2ccnc(N3CCC(CN4CCOCC4)CC3)c2)n1`, the INHIBITION rises from 37.8% to 69.4%.

First: CCOC(=O)CCNC(=O)c1cc(Cl)cc2cccnc12
Second: CNC(=O)CN(C)C(=O)c1cc2ccccc2cc1OC
The INHIBITION of the first is lower: 30.5% for the first, 45.2% for the second.

Going from `CCn1c(CC2CCN(C(=O)C3CCOC3)CC2)nn(C)c1=O` (centres undefined) to `CCn1c(CC2CCN(C(=O)C3COCCO3)CC2)nn(C)c1=O` (centres undefined), the INHIBITION falls from 56.1% to 9.56%.

First: CCn1c(CC2CCN(C(=O)C3CNCCO3)CC2)nn(C)c1=O (centres undefined)
Second: Cc1cc(N2CCC(NC(=O)CCC3CCCO3)CC2)nc(C)n1 (centres undefined)
The INHIBITION of the first is lower: 47.4% for the first, 62.2% for the second.

Compared with `Cc1noc(-c2ccnc(N3CCN(C4CCOCC4)CC3)c2)n1`, `Cc1noc(-c2ccnc(N3CCC(N4CCCC4)CC3)c2)n1` is higher in INHIBITION: 10.7% for the first, 48.5% for the second.

Compared with `Cc1ccc(-c2nc(CNCC3CN(C)CCO3)co2)cc1` (centres undefined), `Cc1ccc(C(C(=O)NCc2cc(C)[nH]n2)N(C)C)cc1` (centres undefined) is higher in INHIBITION: -12.2% for the first, 31.4% for the second.

First: CN(C)C(C(=O)NCc1cc(C(C)(C)C)n[nH]1)c1ccc(F)cc1 (centres undefined)
Second: Cc1cc(CNC(=O)C(c2ccc(F)cc2)N(C)C)n[nH]1 (centres undefined)
The INHIBITION of the first is higher: 50.2% for the first, 37.3% for the second.

First: Cc1cc(N2CCC(NC(=O)CCc3ccco3)CC2)nc(C)n1
Second: NC(=O)CN1CCC(Nc2ccnc3ccc(Cl)cc23)CC1
The INHIBITION of the first is higher: 38.7% for the first, 15.1% for the second.

First: COc1ccc2nnc(CCCC(=O)Nc3nc4c(s3)CCC4)n2n1
Second: CNc1nc2c(s1)C(=O)CN(C(=O)NCCc1ccccc1)C2
The INHIBITION of the first is higher: 38.4% for the first, 23.4% for the second.

Going from `COc1cc(CN2CCC3(CC2)[C@H](O)C[C@@H]3OCCO)ccc1F` to `COc1ccc(F)c(F)c1CN1CCC2(CC1)[C@H](O)C[C@@H]2OCCN`, the INHIBITION falls from 51.1% to 7.31%.

Compared with `COCCCC1(CO)CCCN(Cc2ccc(F)c(OC)c2)C1` (centres undefined), `COc1cc(CN2CC[C@@]3(CCCO3)[C@@H](O)C2)ccc1F` is higher in INHIBITION: -58.9% for the first, 44.9% for the second.

Compared with `COc1cc(C)c(CN2CCC3(CC2)[C@H](O)C[C@@H]3OCCN)cc1C`, `NCCO[C@H]1C[C@@H](O)C12CCN(Cc1c(F)cccc1F)CC2` is higher in INHIBITION: 23.3% for the first, 52.2% for the second.

Compared with `Cn1nnnc1SCC1COc2ccccc2O1` (centres undefined), `COc1ccc(-n2cc(CNC(=O)c3cscn3)nn2)cc1` is lower in INHIBITION: 35.2% for the first, -27.3% for the second.

First: CC(C)Nc1nc2c(s1)C(=O)CN(C(=O)NCCc1ccccc1)C2
Second: CC(C)Nc1nc2c(s1)C(=O)CN(C(=O)NCc1ccccc1)C2
The INHIBITION of the first is lower: -7.79% for the first, 73.8% for the second.

First: CC[C@H](C)[C@H](N)C(=O)N1CC(=O)c2sc(NC3CCCCC3)nc2C1
Second: CCNc1nc2c(s1)C(=O)CN(C(=O)NCc1ccccc1)C2
The INHIBITION of the first is lower: 35.2% for the first, 66.4% for the second.

First: CNc1nc2c(s1)C(=O)CN(C(=O)NCc1ccccc1)C2
Second: CCNc1nc2c(s1)C(=O)CN(C(=O)NCCc1ccccc1)C2
The INHIBITION of the first is higher: 42.9% for the first, 24.4% for the second.

First: O=C(Cc1ccccc1)N1Cc2nccn2CC(CN2CCCC2)C1 (centres undefined)
Second: CCC(CC)C(=O)c1c[nH]c(C(=O)N2CCN(c3ccccc3)CC2)c1
The INHIBITION of the first is higher: 11.3% for the first, -26.8% for the second.

Compared with `O=C(c1cccc(NCCOc2ccc(F)cc2)c1)N1CCOCC1`, `O=C(NCc1nc(NC2CCCC2)c2cc(Cl)ccc2n1)c1ccoc1` is higher in INHIBITION: 10.6% for the first, 89% for the second.

First: CS(=O)(=O)Cc1ccc(C(=O)NCc2ccc(Cl)cc2Cl)cc1
Second: O=C(NCc1nc(NC2CCCC2)c2cc(Cl)ccc2n1)c1cscn1
The INHIBITION of the first is lower: 29.4% for the first, 54.6% for the second.

Going from `O=C(NCc1nc(NC2CCCC2)c2cc(Cl)ccc2n1)c1cncs1` to `O=C(NCCSC1CCCC1)c1cc(Cl)ccn1`, the INHIBITION falls from 68.6% to -45%.

`O=C(NCCNC(=O)C1CCN(c2ncccn2)CC1)c1ccoc1` showed an INHIBITION of 15.1%.
